Screening data deposited in PubChem by Broad Institute.
Rtt109 HAT inh – inhibitors of Candida albicans Rtt109/Vps75 histone acetyltransferase; Q5AAJ8; purified Rtt109/Vps75, ThioGlo CoA-SH fluorescence, 4 h; inhibition, % at 34.9 µM; 0.16% of 330,000 active;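 active = inhibition of at least 50% in every replicate; inconclusive = best replicate reaches 50% inhibition but some replicates fall short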
Target sequence (Q5AAJ8 whole entry, looked up): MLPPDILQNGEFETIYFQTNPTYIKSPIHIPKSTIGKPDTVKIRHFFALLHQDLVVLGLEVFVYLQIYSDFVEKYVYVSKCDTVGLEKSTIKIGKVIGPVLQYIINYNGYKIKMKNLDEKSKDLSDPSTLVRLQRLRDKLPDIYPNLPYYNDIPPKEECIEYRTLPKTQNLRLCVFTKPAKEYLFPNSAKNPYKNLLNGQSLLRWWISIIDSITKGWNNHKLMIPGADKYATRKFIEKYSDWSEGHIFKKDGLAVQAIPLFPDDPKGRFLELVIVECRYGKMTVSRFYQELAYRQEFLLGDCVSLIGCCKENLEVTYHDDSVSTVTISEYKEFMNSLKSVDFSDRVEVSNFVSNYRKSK
MITF TRPM1 HTS – increases MITF-driven TRPM1 promoter luciferase signal; SK-MEL-5 TRPM1-promoter luciferase, 24 h; % of positive control, neutral wells = 0; activation, % at 12.5 µM; 0.75% of 300,000 active; AID 588334;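 active = mean activation of at least 80% with every replicate also reaching 80%; inconclusive = mean reaches 80% but some replicate falls short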;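 also: 0% = neutral control wells and 100% = parthenolide positive control wells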
esBAF inh – inhibitors of esBAF chromatin remodeling in mouse ES cells. Bmi1-luciferase knock-in reporter, 24 h; 100% = twice the neutral-well signal. reporter increase, % at 12.5 µM. 2% of 350,000 active; in the data active = activation above about 40%; inconclusive = no clear call, values can overlap the other calls;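 also: 0% = median of the plate's neutral control wells and 100% = double that signal; a rise in the Bmi1 reporter signal indicates esBAF inhibition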
Wnt act – activates Wnt/beta-catenin signaling in a reporter cell assay; 1.2% of 300,000 active; activator, plate reader; activation, % at 9.35 µM; in the data active = activation above about 30%, passing the limit was not always enough; inconclusive = no clear call, values can overlap the other calls;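 also: 0% = neutral control wells and 100% = positive control wells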
C2C12 statin – suppression of simvastatin myotoxicity | 0.78% of 330,000 active | rescue of ATP level, % at 7.49 µM | C2C12 myotubes + simvastatin, ATP luminescence, 48 h; scaled: DMSO 0, geranylgeraniol control 100 | AID 602340;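 active = mean ATP rescue above about 67%, or every replicate alone reaching that limit, limit read from the data, passing the limit was not always enough; inconclusive = no clear call, values can overlap the other calls; inactive = mean under the limit and some replicate under it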;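 also: myotubes were challenged with 10 µM simvastatin during compound exposure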
Numbers without * were called inactive; ? = inconclusive; nt = not tested or not shown. An excerpt weighted towards active compounds, which were near 3.1% of everything screened.

SMILES	Rtt109 HAT inh	MITF TRPM1 HTS	esBAF inh	Wnt act	C2C12 statin
Cc1ccc(S(=O)(=O)c2nc(-c3ccccc3)oc2N2CCC(C(N)=O)CC2)cc1	56*	-2	6	0	6
COc1cc(Cl)ccc1OCc1cc(C(=O)N2CCCC(OC)C2)no1 (stereo not given)	-3	55	75*	45*	4
O=C1CC(SC(=Nc2ccccc2)Nc2ccccc2)C(=O)N1c1cccc2ccccc12 (stereo not given)	5	-1	10	nt	120*
O=c1c2ccccc2oc2c1ccc1ccccc12	0	90*	72*	nt	6
COc1ccc(CC(NC(C)=O)C(=O)NC2CCN(c3nc(C)cc(C)c3C#N)CC2)cc1OC (stereo not given)	-6	-12	nt	-2	nt
Cc1nc(-c2noc(-c3ccccc3Cl)n2)c(C(F)(F)F)o1	0	83*	47*	-2	2
COc1ccc(NC(=O)c2cccs2)cc1	-3	56	nt	nt	nt
COc1ccccc1-c1cnc2c(c1)C(=O)N([C@@H](C)CO)C[C@@H](C)[C@@H](CN(C)Cc1ccncc1)O2	nt	nt	-3	nt	29
COc1ccc(CN(C)C[C@H]2Oc3ccc(NC(=O)Cc4ccccc4)cc3CC(=O)N([C@H](C)CO)C[C@H]2C)cc1	nt	nt	-1	nt	32
CCCOc1ccc(C(=O)C(c2ccccc2)N2CCOCC2)cc1 (stereo not given)	-5	1	-2	nt	16
C[C@H](CO)N1C[C@H](C)[C@@H](CN(C)C(=O)CC2CC2)Oc2cc(C#CC(C)(C)O)ccc2S1(=O)=O	nt	nt	4	nt	6
CCCC#Cc1ccc2c(c1)[C@H]1[C@H](CCN1S(=O)(=O)c1ccc(C)cc1)[C@H](CO)N2C	nt	nt	-5	nt	-12
Cc1noc(C)c1S(=O)(=O)Nc1cccc2c1O[C@@H](CN(C)Cc1ccc(Cl)c(Cl)c1)[C@@H](C)CN([C@@H](C)CO)C2=O	nt	nt	-4	nt	30
Fc1ccc(/C=N/Nc2ccccn2)cc1	nt	32	nt	?	nt
O=C(O)Cn1nnc2ccccc21	-14	8	nt	2	nt
CCCCC(=O)Nc1ccc(NC(=O)c2cc(OC)c(OC)c(OC)c2)cn1	-2	3	-6	1	82*
CC(C)Cn1c(=S)[nH]c2ccccc2c1=O	-18	-15	nt	0	nt
O=C(Nc1cccnc1)c1cc(-c2cc(Cl)ccc2O)n[nH]1	21	?	nt	38*	nt
CN(Cc1ccccc1)c1ncnc2c1cnn2-c1ccccc1	-2	85*	40	26	53
COc1ccc(Cc2c(-c3ccc(C)cc3)nc3ccc(Cl)cn23)c(C)c1	nt	nt	65*	13	-6
CCCC#Cc1ccc([C@H]2[C@@H](CO)N3CCCCN(Cc4cccnc4)C[C@@H]23)cc1	nt	nt	-2	nt	7
CC(C)CC#Cc1cnc2c(c1)C(=O)N([C@H](C)CO)C[C@H](C)[C@H](CN(C)S(=O)(=O)c1cn(C)cn1)O2	nt	nt	1	nt	9
COC(=O)C[C@H]1CC[C@@H]2[C@@H](COc3ccc(NC(=O)c4ccccc4OC)cc3C(=O)N2C)O1	nt	nt	-3	nt	2
O=C1Cc2ccccc2C(=O)N1OCc1ccc(Cl)cc1	8	-10	13	-1	-2
Cc1csc(NC(=O)Cc2c[nH]c3ccccc23)n1	-2	93*	61*	nt	4
SMILES	Rtt109 HAT inh	MITF TRPM1 HTS	esBAF inh	Wnt act	C2C12 statin
C/C(=N\NC(=O)c1nnn(-c2nonc2N)c1CN(C)c1ccccc1)c1cccnc1	0	-1	-6	34*	-18
OCCn1c(-c2ccc3c(c2)OCO3)csc1=Nc1ccccc1	-5	13	78*	22	16
C[C@@H]1CN([C@@H](C)CO)C(=O)c2cc(C3=CCCC3)cnc2O[C@@H]1CN(C)C	nt	nt	2	nt	11
COc1cccc(OC)c1C(=O)Nc1nc(-c2ccccc2)cs1	4	6	-2	1	12
Cc1cc(C)c(N=C2CCCN2Cc2ccccc2)c(C#N)c1	6	-10	6	nt	84*
COC(=O)c1ccc(OCCOc2ccccc2C)cc1	1	17	19	3	-8
Cc1c(C(=O)NCc2ccco2)oc2c(F)cccc12	4	-15	-3	1	27
COC(=O)c1ccc2c(c1)C(=O)/C(=C/c1ccc(C)cc1)O2	1	64	67*	5	4
O=C(C[C@@H]1CC[C@H](NC(=O)c2ccccc2)[C@@H](CO)O1)Nc1ccc(-c2ccccc2)cc1	nt	nt	11	nt	-2
c1ccc2c(c1)COc1c3ncccc3nn1-2	nt	nt	50*	7	-2
CO[C@H]1CN(C)C(=O)c2ccc(NC(C)=O)cc2OC[C@@H](C)N(C(=O)C2CCC2)C[C@H]1C	nt	nt	3	nt	6
COc1ccc(N=Nc2ccc(N)nc2N)cc1	17	67	17	41*	2
C[C@H]1CN([C@@H](C)CO)S(=O)(=O)c2ccc(-c3cccc(F)c3)cc2O[C@@H]1CN(C)C(=O)C1CC1	nt	nt	-1	nt	8
Oc1ccc(COCc2ccccc2)c2cccnc12	9	-25	60*	1	-21
CC(Cc1cccs1)NC(=O)Nc1ccc(Cl)cc1 (stereo not given)	9	51	nt	58*	nt
O=C1c2ccccc2/C(=C\c2ccc3[nH]ccc3c2)N1c1ccccc1	-7	26	45*	26	-6
CC(C)Cc1cc(C(=O)NCc2cccnc2)no1	0	nt	24	19	-7
Cc1noc(C)c1S(=O)(=O)Nc1ccc2c(c1)CC(=O)N([C@@H](C)CO)C[C@H](C)[C@H](CN(C)S(=O)(=O)c1ccc(F)cc1)O2	nt	nt	-1	nt	-2
Nc1c(C(=O)Nc2ccc3c(c2)OCCO3)nnn1Cc1ccc(F)cc1	1	116*	96*	26	4
COc1cc(C(=O)Nc2ccc(NC(=O)c3ccccc3)nc2)cc(OC)c1OC	-2	10	7	4	-24
O=C(NCc1ccccn1)Nc1cccc(Cl)c1	-1	136*	39	38*	0
CNc1cncc(-c2ccc(OC)cc2)n1	nt	nt	41*	2	-2
CO[C@@H]1CN(C)C(=O)c2ccc(NC(=O)Cc3ccccc3)cc2OC[C@H](C)NC[C@@H]1C	nt	nt	0	nt	1
COC(=O)C1CCN(C(=O)/C=C/c2ccc(OC)cc2)CC1	0	25	-6	57*	-8
